# According to PubChem BioAssay (EPA / NIEHS):
# Results filed as inconclusive are left out. The source made the active and inactive calls. How the source made its calls: active means hit-call score of the fitted dose curve at least 0.9, where 1 is the maximum; inconclusive means response in the unintended direction; inactive means score below 0.9.
# Biological target: human Retinoid X Receptor beta (RXRb), RXRB (gene 6257) (UniProt P28702)
# Assay: ATG_RXRb_TRANS: Attagene TRANS-FACTORIAL HepG2 Assay for human Retinoid X Receptor beta (RXRb) (AID 2283013)
# Procedure: ATG_TRANS is a cell-based, multiplexed-readout assay that uses HepG2, a human liver cell line, with measurements taken at 24 hours after chemical dosing in a 24-well plate.ATG_RXRb_TRANS is one of 30 assay component(s) measured or calculated from the ATG_TRANS assay. It is designed to make measurements of mRNA induction, a form of inducible reporter, as detected with fluorescence intensity signals by Reverse transcription polymerase chain reaction (RT-PCR) and Capillary electrophoresis technology.Data from the assay component ATG_RXRb_TRANS was analyzed into 1 assay endpoint. This assay endpoint, ATG_RXRb_TRANS, was analyzed in the positive analysis fitting direction relative to DMSO as the negative control and baseline of activity. Using a type of inducible reporter, measures of mRNA for gain-of-signal activity can be used to understand the reporter gene at the transcription factor-level as they relate to the gene RXRB. Furthermore, this assay endpoint can be referred to as a primary readout, because this assay has produced multiple assay endpoints where this one serves a reporter gene function. To generalize the intended target to other relatable targets, this assay endpoint is annotated to the nuclear receptor intended target family, where the subfamily is non-steroidal.
# Human liver HepG2 cells are transiently transfected with multiple reporter transcription units (MRTUs) in 6-well plates using FuGene 6 reagent (Roche; 3 ml FuGene/1 mg DNA). The MRTU constructs are regulated by a cis-regulating element (promoter). […] A major difference between the CIS and TRANS system is that in CIS activities of endogenous TFs are measured, whereas the TRANS assay evaluates changes in activities of exogenous, chimeric NR-Gal4 proteins. […] At the end of 24 hour incubation, total RNA was isolated using TriZol reagent (Invitrogen). The isolated RNA is then reverse-transcribed using oligo(dT) primer and Mo-MLV reverse transcriptase (Invitrogen) with DNAse I (Ambion) treatment for 30 min. The one-tenth of the produced cDNA was amplified by PCR using Taq DNA polymerase (Invitrogen) and two reporter sequence-specific primers. The PCR products were fluorescently labeled by primer extension with 6-arboxyfluorescein (6-FAM) 5'-labeled reporter sequence-specific primer (2 min at 95 C, 20 s at 68 C and 10 min at 72 C) and these products were digested with 5U of HpaI (New England Biolabs) for 2h at 37 C. The fragments were purified using Qiaquick PCR columns (Qiagen), analyzed on an ABI 3130xL genetic analyzer (Applied Biosystems) with peak positions identified by using a set of X-rhodamine (ROX)-labeled MapMarker1000 molecular weight standards (BioVentures). The raw capillary electrophoresis data was processed using Attagraph software (Attagene).
# Sequence of human Retinoid X Receptor beta (RXRb), RXRB (gene 6257) (P28702 whole entry, looked up): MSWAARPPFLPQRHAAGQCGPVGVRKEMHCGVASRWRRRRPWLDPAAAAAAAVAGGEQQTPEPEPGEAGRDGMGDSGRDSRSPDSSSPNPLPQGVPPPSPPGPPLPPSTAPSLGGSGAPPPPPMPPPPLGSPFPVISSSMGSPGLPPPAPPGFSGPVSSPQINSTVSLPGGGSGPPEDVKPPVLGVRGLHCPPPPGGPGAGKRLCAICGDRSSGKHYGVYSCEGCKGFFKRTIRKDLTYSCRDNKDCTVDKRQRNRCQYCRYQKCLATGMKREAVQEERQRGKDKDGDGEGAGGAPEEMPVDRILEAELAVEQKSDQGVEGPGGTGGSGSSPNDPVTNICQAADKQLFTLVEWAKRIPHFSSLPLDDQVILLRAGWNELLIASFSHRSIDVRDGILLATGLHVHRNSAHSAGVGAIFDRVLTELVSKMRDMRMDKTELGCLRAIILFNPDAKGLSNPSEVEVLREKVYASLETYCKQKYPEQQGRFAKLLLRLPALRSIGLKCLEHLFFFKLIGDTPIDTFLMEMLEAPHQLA
Structure (SMILES),outcome,AC50
CCCCCCCCCCN,inactive,–
O=C=NC1CCC(CC2CCC(N=C=O)CC2)CC1 (stereo not given),inactive,–
CC1=CC(=O)NS(=O)(=O)O1,inactive,–
Cc1ccc(C(=O)O)o1,inactive,–
CC(C)(C)c1n[nH]c(=S)n(N)c1=O,inactive,–
COC(=O)Cc1cccc2ccccc12,–,55.2 µM (active)
C=C(C)C(=O)O[C@H]1C[C@@H]2CC[C@@]1(C)C2(C)C,–,100 µM (active)
OCC(CO)(CO)COCC(CO)(CO)CO,inactive,–
C=CC(C)(O)CCC=C(C)CCC=C(C)C (stereo not given),–,27.3 µM (active)
CC(C)(C#N)c1cc(Cn2cncn2)cc(C(C)(C)C#N)c1,inactive,–
C=O,inactive,–
CCCCCOC(=O)CCC,inactive,–
CCCCCCCCCCCCN(CCCCCCCCCCCC)CCCCCCCCCCCC,inactive,–
CO[Si](CCCn1c(=O)n(CCC[Si](OC)(OC)OC)c(=O)n(CCC[Si](OC)(OC)OC)c1=O)(OC)OC,inactive,–
CCCCCCCCCCCCCCCC(=O)OC[C@H](O)[C@H]1OC(=O)C(O)=C1O,inactive,–
C[C@H]1C[C@H]2[C@@H]3CCC4=CC(=O)C=C[C@]4(C)[C@@]3(F)[C@@H](O)C[C@]2(C)[C@@]1(O)C(=O)COP(=O)(O)O,inactive,–
CC(C=O)Cc1ccc(C(C)C)cc1 (stereo not given),inactive,–
CC1CCC2CC1C2(C)C (stereo not given),inactive,–
CC1CCC(C(C)(C)O)CC1 (stereo not given),inactive,–
CCCC/C=C\CCCCCCCCCC=O,–,6.07 µM (active)

Structure (SMILES),outcome,AC50
Nc1cc([N+](=O)[O-])ccc1Cl,inactive,–
Clc1ccc(Cl)c(Cl)c1Cl,–,63.4 µM (active)
CC(C)(C)C(=O)c1ccccc1,inactive,–
NCCCN1CCOCC1,inactive,–
CC1=CCC2C(C1)C2(C)C (stereo not given),inactive,–
CCCCCCCCCOC(C)=O,inactive,–
CC(C)(N)CO,inactive,–
CC(C)(C)c1cc(CCC(=O)NN)cc(C(C)(C)C)c1O,inactive,–
COC(C)CCO (stereo not given),–,4.07 µM (active)
CCCCCCCCCCCCOCCO,–,33.4 µM (active)
O=C1CCCCCCCCCCOCCCCO1,inactive,–
O=S(=O)(O)c1ccc(O)c2ncccc12,inactive,–
CCCCCCCCCCCCCCCC(=O)O,inactive,–
O=C1CCc2ccccc2O1,inactive,–
COc1cc(C=O)ccc1OC(=O)C(C)C,inactive,–
CC(=O)c1c(C)cc(C(C)(C)C)cc1C,–,31.4 µM (active)
Nc1cc([N+](=O)[O-])ccc1O,inactive,–
C=C(C)[C@@H]1CCC2=CC(=O)C[C@@H](C)[C@]2(C)C1,inactive,–
O=C(O)CCSCCC(=O)O,inactive,–
CC(C)C(C)(C)C(C)(C)C(C)(C)S,inactive,–
